From PubChem BioAssay (NCATS)
Inconclusive results are not listed. Active and inactive are the calls of the source. Unless noted, calls come from the whole dose curve; as a rule, active = well fitted curve in the direction sought with a large enough effect; inconclusive = small, poorly fitted or top-dose-only effect, or another doubt; inactive = no such curve, though single readings can be large; an effect the other way counts as inactive or inconclusive.

Columns and labels:
[1] = target: Cytochrome P450 1A2 (Homo sapiens) (UniProt P05177); experiment: p450-cyp1a2 (AID 410; calls by dose curve; note: potency is the fitted concentration of half-maximal effect;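 for activity change, negative = inhibition: -100% = full effect of reference inhibitor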); settings: recombinant CYP1A2, luciferin-ME demethylation, luminescence; series mostly up to 57 µM
Summary of the method: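 Luminescent demethylation readout: Luciferin-ME (100uM, equal to Km) turned over by 20nM CYP1A2 for 60 min at room temperature after NADPH regeneration addition, following 10 min compound preincubation. Normalization used 57 uM furafylline as full inhibition.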

[2] = target: Glucocorticoid receptor (Homo sapiens) (UniProt P04150); experiment: GR-GFP Redistribution (AID 450;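 active = compounds whose dose series gives a full or clear partial fitted curve of increased nuclear translocation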; note: potency is the fitted concentration of half-maximal effect); settings: U2OS GR-GFP nuclear translocation, laser cytometry, 2 h
[3] = target: Glucocorticoid receptor (Homo sapiens) (UniProt P04150); experiment: GR-EFC Redistribution (AID 451; calls by dose curve; note: potency is the fitted concentration of half-maximal effect); settings: CHO-K1 GR-EFC translocation, beta-gal luminescence, 2 h
Summary of the method: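 Translocation of GR-ED fusion to nuclear EA restores b-gal, read by luminescence after 1 h room-temperature detection. Engineered CHO-K1 biosensor cells, 1,000/well, exposed 2 h at 37 C to titrations up to 46 uM final.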

[4] = target: Mitogen-activated protein kinase 10 (Mus musculus) (UniProt Q61831); experiment: JNK3 AlphaScreen Assay (AID 530; active = well fitted curve in either direction with a large enough effect, not every such curve was filed as active;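 note: kinase came from lysate of stimulated human HepG2 cells; signal reports phosphorylation of biotinylated GST-cJun 1-79 at Ser73 with 10 µM ATP; % is set by controls: 0 for no effect and ±100 for the full control effect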); settings: JNK3 lysate, c-Jun phosphorylation; series mostly up to 57.1 µM
Summary of the method: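 qHTS titrations with 15 min compound pre-incubation before adding ATP (10 uM final). Read-out: AlphaScreen of Ser73-phosphorylated biotin-GST-cJun using HepG2 lysate JNK3 activated by IL-1β and TNFα.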

[5] = target: 3',5'-cyclic-AMP phosphodiesterase 4B (Homo sapiens) (UniProt Q07343); experiment: qHTS Assay for Inhibitors of PDE-IV (AID 607; active = well fitted activation curve with a large enough effect in the main read-out, with a control signal flat, not every such curve was filed as active; note: % of control where 0% means no effect); settings: HEK293 ACTOne CNG channel cells, membrane potential fluorescence; series mostly up to 22.9 µM
Summary of the method: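 Cell-based read-out of cAMP via a modified cyclic nucleotide-gated channel and membrane potential dye (535/590 nm) in HEK293 cells expressing PDE4 endogenously. Compounds tested up to 22.9 uM final; 100 uM RO 20-1724 reference.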

[6] = target: Cytochrome P450 2C9 (Homo sapiens) (UniProt P11712); experiment: qHTS Assay for Inhibitors and Substrates of Cytochrome P450 2C9 (AID 883); settings: recombinant CYP2C9, luciferin-H luminescence, 60 min; series mostly up to 57.1 µM; note: % is set by controls: 0 for no effect and ±100 for the full control effect; nearly all actives have a fitted effect of over 60% in size
Summary of the method: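 Turnover of Luciferin-H (100uM, KM) by 10nM human CYP2C9 was measured over 60 min at 37C with NADPH regeneration; inhibitors and some substrates reduce luminescence. Data normalized to sulphaphenazole 57uM.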

[7] = target: Cytochrome P450 2D6 (Homo sapiens) (UniProt P10635); experiment: qHTS Assay for Inhibitors and Substrates of Cytochrome P450 2D6 (AID 891); settings: recombinant CYP2D6, luciferin-ME EGE luminescence; series mostly up to 57.1 µM; note: nearly all actives have a fitted effect of over 60% in size; note: potency is the fitted concentration of half-maximal effect
Summary of the method: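 Luminescent read-out of luciferin formed by 5 nM human CYP2D6 demethylating 30 uM Luciferin-ME EGE (Km level) over 60 min at room temperature after NADPH regeneration addition. Data normalized to full inhibition by 1.43 uM quinidine.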

[8] = target: Cytochrome P450 2C19 (Homo sapiens) (UniProt P33261); experiment: qHTS Assay for Inhibitors and Substrates of Cytochrome P450 2C19 (AID 899); settings: recombinant CYP2C19, luciferin-H EGE luminescence; series mostly up to 57.1 µM; note: % is set by controls: 0 for no effect and ±100 for the full control effect; nearly all actives have a fitted effect of over 60% in size
Summary of the method: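 Reactions contain 5nM enzyme, 10uM Luciferin-H EGE (KM) and 50mM KPO4; compound preincubates 10 min at 37C, NADPH regeneration starts turnover for 60 min. Luminescence after detection reagent gives activity.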

[9] = AP1 Signaling Pathway (AID 357; active = well fitted curve in either direction with a large enough effect, not every such curve was filed as active;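 note: ME-180 reporter cells stimulated with EGF at its EC50 level; % is set by controls: 0 for no effect and ±100 for the full control effect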); settings: ME-180 (cervical carcinoma) AP-1-bla reporter, EGF-induced, beta-lactamase ratio, 5 h; at 17.2 µM (top of the series) unless noted
Summary of the method: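 Beta-lactamase reporter under AP-1 response element, ME-180 background. Stimulus: EC50 EGF. Compound exposure 5 h, 37 °C. Detection: CCF4, 2.5 h RT, 460/530 nm. Values: AC50 from titration.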

[10] = target: Guanine nucleotide-binding protein G(i) subunit alpha-1 (Homo sapiens) (UniProt P63096); experiment: qHTS Assay for Inhibitors of RGS12 GoLoco Motif Activity (Green Fluorophore) (AID 879); settings: Galphai1/FITC-RGS12 GoLoco peptide, fluorescence polarization; series mostly up to 57.1 µM;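 note: 0% = labeled peptide with Gαi1 and full inhibition = labeled peptide alone without protein; negative values mean loss of peptide binding seen as reduced polarization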
Summary of the method: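 A drop in FITC polarization marked displacement of the FITC-tagged RGS12 GoLoco peptide (10 nM) from Gαi1 (50 nM). Compounds were incubated 10 min at room temperature in Tris pH 7.5 buffer containing 150 mM NaCl, 0.1 mM GDP and 0.05% NP40; unlabeled peptide titration served as control.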

[11] = target: Cytochrome P450 3A4 (Homo sapiens) (UniProt P08684); experiment: qHTS Assay for Activators of Cytochrome P450 3A4 (AID 885); settings: recombinant CYP3A4, Luciferin-PPXE luminescence, 60 min; series mostly up to 57.1 µM; note: nearly all actives have a fitted effect of over 65% in size
Summary of the method: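 Luminescent readout of luciferin formed from 25 uM Luciferin-PPXE (KM level) by 20 nM CYP3A4 in 200 mM KPO4, with 60 min NADPH-driven reaction at room temperature after 10 min compound exposure. Ketoconazole (57 uM) defined 100% inhibition.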

[12] = qHTS Assay for Identification of Small Molecule Agonists for Thrombopoietin (TPO) Signaling Pathway (AID 917); settings: TPO signaling pathway reporter cells, agonist qHTS; series mostly up to 38.5 µM; note: % is set by controls: 0 for no effect and ±100 for the full control effect
Summary of the method: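 First, Ba/F3 cells with human TPO receptor were held overnight without IL-3. Next, compounds and TPO (26 pM final) were added. After 24 hrs at 37 C, luciferase detection reagent was added and luminescence measured following 10 min at room temperature.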

[13] = target: Muscarinic acetylcholine receptor M1 (Rattus norvegicus) (UniProt P08482); experiment: qHTS Assay for Antagonists of Acetylcholine Muscarinic M1 Receptor: Kinetic Measurement of Intracellular Calcium Response (AID 943); settings: M1-expressing cells, kinetic intracellular calcium fluorescence; series mostly up to 35.3 µM; note: potency is the fitted concentration of half-maximal effect; nearly all actives have a fitted effect of over 75% in size
Summary of the method: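 Antagonism measured as reduction of carbachol-evoked (EC80, 100 nM final) calcium flux in rat M1-CHO cells after 10 min compound exposure. Fluo-4 signal read kinetically; ratio of maximal to basal fluorescence.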

[14] = target: Muscarinic acetylcholine receptor M1 (Rattus norvegicus) (UniProt P08482); experiment: qHTS Assay for Antagonists of Acetylcholine Muscarinic M1 Receptor: Measurement of IP-One Response (AID 944); settings: CHO-M1 cells, IP-One HTRF, antagonist mode; series mostly up to 46.1 µM; note: nearly all actives have a fitted effect of over 75% in size; note: potency is the fitted concentration of half-maximal effect
Summary of the method: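 IP1 accumulation measured via TR-FRET between d2-IP1 and Eu-cryptate anti-IP1 antibody after carbachol (200 nM, EC80) stimulation for 30 min; rat M1-transfected CHO cells received compound 10 min before agonist.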

[15] = target: Pyruvate kinase (Leishmania mexicana) (UniProt Q27686); experiment: qHTS Validation Assay for Inhibitors of Leishmania Mexicana Pyruvate Kinase (AID 945);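 note: 0% = DMSO only neutral control wells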; settings: purified L. mexicana pyruvate kinase, enzyme activity, E451W mutant enzyme; series mostly up to 57.5 µM
Summary of the method: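 Read-out: luminescence from PKLight stop/detection reagent, data normalized to DMSO. Reaction: 0.2 nM E451W LmPYK, 0.5 mM PEP, 0.1 mM ADP, pH 7.2, 1 h room temperature.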

[16] = target: Pyruvate kinase PKM (Homo sapiens) (UniProt P14618); experiment: qHTS Assay for Activators of Human Muscle Pyruvate Kinase (AID 954; active = well fitted curve in the direction sought with a large enough effect, not every such curve was filed as active;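 note: 0% = uninhibited enzyme and -100% = no enzyme or full thiadiazolimine inhibition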); settings: purified human muscle pyruvate kinase, luciferase-coupled luminescence, 1 h; series mostly up to 57.5 µM
Summary of the method: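 ATP production by PKM2 detected via luciferase luminescence after 1 h room-temperature reaction (0.1 nM enzyme, PEP at Km 0.5 mM, ADP 0.1 mM, pH 7.2 imidazole buffer). Inhibition scaled to no-enzyme control; activation referenced to 0.3 nM enzyme wells.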

[17] = target: Alpha-galactosidase (Coffea arabica) (UniProt Q42656); experiment: Counterscreen for Glucocerebrosidase Inhibitors: qHTS Assay for Coffee Bean alpha-Galactosidase at pH 4.5 (AID 957); settings: purified coffee bean alpha-galactosidase, fluorogenic substrate; series mostly up to 76.9 µM;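 note: plate controls were enzyme alone for no effect and no enzyme for full effect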
Summary of the method: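 Fluorogenic qHTS at pH 4.5 (citrate buffer with Tween-20): 2 nM enzyme, 80 uM 4-MU-alpha-galactoside substrate, compound titrated 0.7 nM to 77 uM, 20 min room temperature. Glycine/NaOH stop; 4-MU read Ex 365/Em 440; Hill-equation AC50 against no-enzyme and enzyme controls.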

[18] = target: Alpha-galactosidase A (Homo sapiens) (UniProt P06280); experiment: Counterscreen for Glucocerebrosidase Inhibitors: qHTS Assay for Human alpha-Galactosidase at pH 4.5 (AID 992); settings: purified enzyme, fluorogenic substrate; series mostly up to 76.9 µM; note: 0% is about no effect
Summary of the method: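 Fluorogenic 1536-well qHTS at pH 4.5 (citrate, Tween-20): 2 nM enzyme, 80 uM 4-MU-alpha-galactoside, 20 min room temperature, NaOH/glycine stop. Titration 0.7 nM to 77 uM, data normalized to no-enzyme and full-activity controls, Hill-fitted AC50.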

[19] = target: alpha-glucosidase (Oryza sativa, rice) (UniProt Q653V4); experiment: Counterscreen for Glucocerebrosidase Inhibitors: qHTS Assay for Rice alpha-Glucosidase at pH 5.0 (AID 997); settings: rice alpha-glucosidase enzyme activity; series mostly up to 76.9 µM;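 note: 0% = full activity with enzyme and -100% = basal without enzyme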
Summary of the method: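 Endpoint fluorogenic assay at pH 5.0: compounds (0.7 nM to 77 uM) titrated against 4 nM rice enzyme and 400 uM 4-MU-alpha-glucoside for 20 min at room temperature; NaOH/glycine stop, read ex 365/em 440 nm, Hill-fitted AC50.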

[20] = target: Alpha-galactosidase (Coffea arabica) (UniProt Q42656); experiment: Counterscreen for Glucocerebrosidase Inhibitors: qHTS Assay for Coffee Bean alpha-Galactosidase at pH 5.9 (AID 998); settings: coffee bean alpha-galactosidase enzyme assay; series mostly up to 76.9 µM;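 note: plate controls were uninhibited enzyme for no effect and no-enzyme basal signal for full effect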
Summary of the method: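 Fluorogenic 4-MU substrate hydrolysis, 80 uM substrate and 2 nM coffee bean alpha-galactosidase, pH 5.9 citrate buffer, 20 min at room temperature, then NaOH/glycine stop. Titration 0.7 nM–77 uM, normalized to no-enzyme and enzyme controls, AC50 via Hill equation.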

[21] = NFAT Signaling Pathway (AID 444; active = well fitted curve in either direction with a large enough effect, not every such curve was filed as active;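 note: carbachol stimulus at about its EC50 of 1 µM final; % is set by controls: 0 for no effect and ±100 for the full control effect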); settings: Jurkat NFAT-bla M1, carbachol, beta-lactamase ratio, 5 h; at 17.2 µM (top of the series) unless noted
Summary of the method: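 Read-out: CCF4 FRET ratio (460 nm/530 nm) after 1 h RT dye loading, used for %activity and AC50 from titration series. Cells: Jurkat NFAT-β-lactamase/M1 line, treated with compound plus 1 uM carbachol for 5 h, 37 °C.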

[22] = qHTS Assay for Identification of Small Molecule Antagonists for Thrombopoietin (TPO) Signaling Pathway (AID 918); settings: TPO-dependent cell signaling reporter, antagonist mode; note: potency is the fitted concentration of half-maximal effect; nearly all actives have a fitted effect of over 60% in size
Summary of the method: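 Inhibition read as reduced luciferase luminescence after 24 h at 37 C in IL-3-deprived Ba/F3 cells carrying human TPO receptor and GPIIb-promoter reporter, stimulated with 26 pM TPO (final, its EC50) alongside compound.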

Glucocorticoid receptor (Homo sapiens), sequence (P04150 whole entry, looked up, the tested form may be a part): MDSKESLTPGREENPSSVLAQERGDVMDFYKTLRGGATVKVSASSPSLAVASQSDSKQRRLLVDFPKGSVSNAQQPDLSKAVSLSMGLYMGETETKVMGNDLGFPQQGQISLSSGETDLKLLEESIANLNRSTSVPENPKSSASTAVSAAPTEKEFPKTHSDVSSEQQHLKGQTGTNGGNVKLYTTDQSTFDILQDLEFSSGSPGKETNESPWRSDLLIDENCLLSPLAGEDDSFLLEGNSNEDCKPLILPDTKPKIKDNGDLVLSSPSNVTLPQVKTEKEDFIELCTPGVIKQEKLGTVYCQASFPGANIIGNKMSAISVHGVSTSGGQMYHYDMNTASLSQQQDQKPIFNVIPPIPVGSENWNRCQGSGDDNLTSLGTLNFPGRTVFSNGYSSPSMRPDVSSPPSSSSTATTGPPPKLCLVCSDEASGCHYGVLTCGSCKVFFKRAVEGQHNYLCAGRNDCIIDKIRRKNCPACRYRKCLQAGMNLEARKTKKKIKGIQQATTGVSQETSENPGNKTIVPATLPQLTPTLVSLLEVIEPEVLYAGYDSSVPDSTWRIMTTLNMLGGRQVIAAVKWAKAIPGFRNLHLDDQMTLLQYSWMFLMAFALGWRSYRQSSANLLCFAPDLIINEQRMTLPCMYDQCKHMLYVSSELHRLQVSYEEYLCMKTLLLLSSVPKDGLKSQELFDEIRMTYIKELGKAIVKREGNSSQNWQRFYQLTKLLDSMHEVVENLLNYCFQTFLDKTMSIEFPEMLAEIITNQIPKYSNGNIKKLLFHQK
Cytochrome P450 2C9 (Homo sapiens), sequence (P11712 whole entry, looked up): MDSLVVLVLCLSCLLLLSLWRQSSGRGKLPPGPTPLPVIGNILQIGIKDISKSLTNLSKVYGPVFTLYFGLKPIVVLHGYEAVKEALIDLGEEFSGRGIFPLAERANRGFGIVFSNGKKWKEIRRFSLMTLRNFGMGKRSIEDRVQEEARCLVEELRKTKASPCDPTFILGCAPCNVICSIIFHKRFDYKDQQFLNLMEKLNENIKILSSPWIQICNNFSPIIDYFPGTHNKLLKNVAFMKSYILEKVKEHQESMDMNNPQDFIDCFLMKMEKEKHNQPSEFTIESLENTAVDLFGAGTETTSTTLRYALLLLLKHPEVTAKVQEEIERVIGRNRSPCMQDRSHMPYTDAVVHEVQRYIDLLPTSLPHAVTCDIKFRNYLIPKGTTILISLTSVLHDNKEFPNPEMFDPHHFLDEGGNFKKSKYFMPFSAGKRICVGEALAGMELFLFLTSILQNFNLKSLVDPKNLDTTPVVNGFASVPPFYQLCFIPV
Cytochrome P450 2C19 (Homo sapiens), sequence (P33261 whole entry, looked up): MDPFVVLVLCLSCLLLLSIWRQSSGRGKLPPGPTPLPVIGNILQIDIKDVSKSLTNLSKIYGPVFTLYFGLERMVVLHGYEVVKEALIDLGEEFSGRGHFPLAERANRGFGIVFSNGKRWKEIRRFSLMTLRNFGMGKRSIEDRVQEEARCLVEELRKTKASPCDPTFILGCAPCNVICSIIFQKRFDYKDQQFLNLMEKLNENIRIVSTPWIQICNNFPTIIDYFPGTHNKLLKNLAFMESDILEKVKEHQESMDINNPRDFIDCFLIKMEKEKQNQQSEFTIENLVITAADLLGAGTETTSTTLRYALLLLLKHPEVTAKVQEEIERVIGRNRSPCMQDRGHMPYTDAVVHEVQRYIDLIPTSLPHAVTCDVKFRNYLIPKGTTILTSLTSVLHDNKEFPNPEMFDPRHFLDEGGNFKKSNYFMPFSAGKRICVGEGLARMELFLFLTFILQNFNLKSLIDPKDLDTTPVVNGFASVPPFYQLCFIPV
Alpha-galactosidase (Coffea arabica), sequence (Q42656 whole entry, looked up): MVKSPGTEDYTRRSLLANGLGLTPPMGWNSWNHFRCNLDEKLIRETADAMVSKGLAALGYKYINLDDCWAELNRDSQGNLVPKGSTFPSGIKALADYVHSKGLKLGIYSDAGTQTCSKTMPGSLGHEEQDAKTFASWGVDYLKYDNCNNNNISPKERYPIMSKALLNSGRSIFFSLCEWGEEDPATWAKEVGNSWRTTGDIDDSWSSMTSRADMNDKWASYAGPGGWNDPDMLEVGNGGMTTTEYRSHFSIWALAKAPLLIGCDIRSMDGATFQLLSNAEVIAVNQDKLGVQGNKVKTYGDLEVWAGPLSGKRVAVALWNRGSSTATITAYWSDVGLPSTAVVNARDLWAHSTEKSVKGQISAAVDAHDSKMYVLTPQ
3',5'-cyclic-AMP phosphodiesterase 4B (Homo sapiens), sequence (Q07343 whole entry, looked up): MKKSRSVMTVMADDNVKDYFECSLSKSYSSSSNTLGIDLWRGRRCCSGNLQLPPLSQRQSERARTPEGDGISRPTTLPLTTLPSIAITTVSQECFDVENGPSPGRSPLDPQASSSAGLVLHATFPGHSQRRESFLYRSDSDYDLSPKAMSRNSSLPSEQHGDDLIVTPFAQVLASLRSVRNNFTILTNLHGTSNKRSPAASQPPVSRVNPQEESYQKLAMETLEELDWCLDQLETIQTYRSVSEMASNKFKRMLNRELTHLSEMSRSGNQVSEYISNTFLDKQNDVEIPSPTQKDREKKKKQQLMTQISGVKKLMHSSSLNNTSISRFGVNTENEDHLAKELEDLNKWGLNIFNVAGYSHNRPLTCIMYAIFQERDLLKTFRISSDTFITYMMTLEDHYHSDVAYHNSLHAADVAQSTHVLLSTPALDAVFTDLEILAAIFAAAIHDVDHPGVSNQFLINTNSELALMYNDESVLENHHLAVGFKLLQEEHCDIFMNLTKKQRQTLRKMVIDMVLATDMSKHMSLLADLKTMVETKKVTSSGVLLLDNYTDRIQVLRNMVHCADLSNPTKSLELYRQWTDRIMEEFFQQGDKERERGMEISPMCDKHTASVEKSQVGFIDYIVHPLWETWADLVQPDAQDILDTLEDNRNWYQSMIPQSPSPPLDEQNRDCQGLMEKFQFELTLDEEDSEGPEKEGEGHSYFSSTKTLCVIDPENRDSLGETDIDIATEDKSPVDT
Muscarinic acetylcholine receptor M1 (Rattus norvegicus), sequence (P08482 whole entry, looked up): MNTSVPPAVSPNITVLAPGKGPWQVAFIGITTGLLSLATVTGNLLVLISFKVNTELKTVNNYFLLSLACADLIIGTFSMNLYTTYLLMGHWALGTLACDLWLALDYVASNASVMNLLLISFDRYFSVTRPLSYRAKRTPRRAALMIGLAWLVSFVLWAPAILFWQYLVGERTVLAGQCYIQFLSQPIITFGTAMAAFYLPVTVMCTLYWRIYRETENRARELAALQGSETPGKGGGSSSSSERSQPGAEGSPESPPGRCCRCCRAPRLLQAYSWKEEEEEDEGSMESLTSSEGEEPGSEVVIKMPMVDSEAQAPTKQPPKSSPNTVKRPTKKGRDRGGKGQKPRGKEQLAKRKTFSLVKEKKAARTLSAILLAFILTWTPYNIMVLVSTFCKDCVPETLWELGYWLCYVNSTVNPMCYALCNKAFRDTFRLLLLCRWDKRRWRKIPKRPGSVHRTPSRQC
Cytochrome P450 1A2 (Homo sapiens), sequence (P05177 whole entry, looked up): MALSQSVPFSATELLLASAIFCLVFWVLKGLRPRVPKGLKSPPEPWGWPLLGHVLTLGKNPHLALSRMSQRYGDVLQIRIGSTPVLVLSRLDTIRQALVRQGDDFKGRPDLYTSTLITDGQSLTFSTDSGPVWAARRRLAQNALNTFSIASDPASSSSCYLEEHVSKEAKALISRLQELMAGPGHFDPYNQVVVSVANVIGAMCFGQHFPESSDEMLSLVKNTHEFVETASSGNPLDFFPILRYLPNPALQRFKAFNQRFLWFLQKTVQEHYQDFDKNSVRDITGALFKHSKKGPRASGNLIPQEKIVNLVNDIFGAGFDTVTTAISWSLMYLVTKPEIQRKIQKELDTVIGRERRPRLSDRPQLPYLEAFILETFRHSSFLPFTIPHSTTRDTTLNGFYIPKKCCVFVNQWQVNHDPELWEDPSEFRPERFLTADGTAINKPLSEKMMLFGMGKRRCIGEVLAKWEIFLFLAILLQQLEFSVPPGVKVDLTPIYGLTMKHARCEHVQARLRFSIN
Cytochrome P450 2D6 (Homo sapiens), sequence (P10635 whole entry, looked up): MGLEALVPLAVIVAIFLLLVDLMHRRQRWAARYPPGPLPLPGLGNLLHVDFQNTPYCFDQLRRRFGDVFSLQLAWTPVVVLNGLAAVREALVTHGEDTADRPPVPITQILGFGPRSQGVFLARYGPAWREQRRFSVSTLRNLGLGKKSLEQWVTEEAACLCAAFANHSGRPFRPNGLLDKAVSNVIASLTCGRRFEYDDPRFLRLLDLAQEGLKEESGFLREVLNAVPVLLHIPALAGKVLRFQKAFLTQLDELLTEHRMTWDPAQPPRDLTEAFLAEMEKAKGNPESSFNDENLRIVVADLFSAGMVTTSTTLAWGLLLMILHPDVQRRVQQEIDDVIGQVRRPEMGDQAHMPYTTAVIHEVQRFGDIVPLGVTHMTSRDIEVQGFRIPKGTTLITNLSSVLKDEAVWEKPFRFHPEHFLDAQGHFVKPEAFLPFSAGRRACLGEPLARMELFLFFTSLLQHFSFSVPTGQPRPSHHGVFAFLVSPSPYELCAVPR
Cytochrome P450 3A4 (Homo sapiens), sequence (P08684 whole entry, looked up): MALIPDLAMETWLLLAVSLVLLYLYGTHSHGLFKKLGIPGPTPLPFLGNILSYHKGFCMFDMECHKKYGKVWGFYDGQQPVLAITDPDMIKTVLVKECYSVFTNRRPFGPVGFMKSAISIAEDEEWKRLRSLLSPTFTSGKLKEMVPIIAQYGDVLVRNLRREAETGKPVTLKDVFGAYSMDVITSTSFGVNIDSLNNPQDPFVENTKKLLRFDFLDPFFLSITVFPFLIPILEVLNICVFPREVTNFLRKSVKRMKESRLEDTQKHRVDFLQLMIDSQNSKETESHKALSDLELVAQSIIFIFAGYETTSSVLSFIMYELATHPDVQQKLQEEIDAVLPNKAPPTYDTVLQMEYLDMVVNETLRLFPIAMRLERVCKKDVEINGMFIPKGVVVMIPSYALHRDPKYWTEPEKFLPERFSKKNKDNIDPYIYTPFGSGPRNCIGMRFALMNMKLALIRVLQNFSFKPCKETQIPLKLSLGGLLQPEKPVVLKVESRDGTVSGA

O=CN1C[C@H]2C[C@@H](C1)c1cccc(=O)n1C2
inactive: Potency [1] | Potency [2] > 46 µM | Potency [3] > 46 µM | outcome [4] | outcome [5] | Potency [6] | Potency [7] | Potency [8]

C=C[C@@H]1CN2CC[C@@H]1C[C@H]2[C@H](O)c1ccnc2ccccc12
active: Potency [7] 3.98 µM
inactive: Potency [1] | Potency [2] > 46 µM | Potency [3] > 46 µM | outcome [4] | outcome [5] | Potency [6] | Potency [8]

CN1CCc2nc3sc(C#N)c(N)c3c(-c3cccs3)c2C1
inactive: activity change, negative = inhibition [9] -0.879% | Potency [2] > 20.6 µM

CN1[C@@H]2CC[C@H]1CC(O[C@@H](c1ccccc1)c1ccccc1N)C2 (some centres undefined)
inactive: activity change, negative = inhibition [9] 12.1% [at 38 µM] | Potency [2] > 46 µM | Potency [3] > 46 µM | outcome [4] | outcome [5] | Potency [10] | Potency [6] | Potency [11] | outcome [12] | Potency [15] | outcome [16] | outcome [17] | outcome [18] | outcome [19] | outcome [20]
active: Potency [13] 0.0141 µM | Potency [14] 0.0071 µM

Ic1ccccc1CN[C@@H]1C2CCN(CC2)[C@H]1C(c1ccccc1)c1ccccc1
inactive: activity change, negative = inhibition [21] -6.46% [at 38 µM] | Potency [2] > 46 µM | Potency [3] > 46 µM | outcome [4] | Potency [10] | Potency [11] | Potency [14] | Potency [15] | outcome [16] | outcome [17] | outcome [18] | outcome [19] | outcome [20]
active: Potency [1] 12.6 µM | Potency [7] 0.0631 µM | Potency [22] 12.6 µM

CC(=O)N1C[C@@H]2C[C@H](C1)c1cccc(=O)n1C2
inactive: Potency [1] | Potency [2] > 46 µM | Potency [3] > 46 µM | outcome [4] | outcome [5] | Potency [6] | Potency [7] | Potency [8]
